Reference: PubChem BioAssay (EPA / NIEHS)
Results filed as inconclusive are left out. Activity calls are given as the source filed them. The calls were made as follows: active = hit-call score of the fitted dose curve at least 0.9, where 1 is the maximum; inconclusive = response in the unintended direction; inactive = score below 0.9.

Tests used:
[1] = Tanguay_ZF_120hpf_AXIS_legacy: (Legacy) Oregon State University Tanguay Lab 120 Hour Post-fertilization zebrafish Assay for Body Axis Malformation (AID 2283635);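 as to AC50: potency for an increased fraction of larvae scored with body axis malformation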
Procedure, shortened: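 Static 6–120 hpf chemical exposure of dechorionated wild-type 5D zebrafish, one per well at 28C; morphology endpoint scored binary at 120 hpf relative to DMSO control.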

[2] = Tanguay_ZF_120hpf_EYE_legacy: (Legacy) Oregon State University Tanguay Lab 120 Hour Post-fertilization zebrafish Assay for Eye Malformation (AID 2283636)
Procedure, shortened: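 Read-out is binary presence or absence of eye malformation, scored by brightfield microscopy at 120 hpf. Single larvae were exposed from 6 hpf in embryo medium containing 0.64% DMSO, with DMSO as baseline.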

[3] = Tanguay_ZF_120hpf_SNOU_legacy: (Legacy) Oregon State University Tanguay Lab 120 Hour Post-fertilization zebrafish Assay for Snout Malformation (AID 2283637)
Procedure, shortened: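 Snout malformation read as a yes/no call on brightfield images of 120 hpf larvae (Tropical 5D strain). Static exposure began at 6 hpf on dechorionated embryos in 0.64% DMSO, with gain of signal analysed versus DMSO controls.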

[4] = Tanguay_ZF_120hpf_JAW_legacy: (Legacy) Oregon State University Tanguay Lab 120 Hour Post-fertilization zebrafish Assay for Jaw Malformation (AID 2283638);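 as to AC50: active means more embryos with jaw malformation than DMSO controls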
Procedure, shortened: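 Static waterborne exposure of dechorionated wild-type (Tropical 5D) zebrafish from 6 to 120 hpf at 28C, 0.64% DMSO vehicle; 5uM trimethyltin chloride served as positive control. Jaw morphology recorded as binary at 120 hpf.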

[5] = Tanguay_ZF_120hpf_OTIC_legacy: (Legacy) Oregon State University Tanguay Lab 120 Hour Post-fertilization zebrafish Assay for Otic Vesicle Malformation (AID 2283639)
Procedure, shortened: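 Embryos from 5D wild-type adults exposed in plates; DMSO 0.64% v/v final. Sealed, light-protected, 28C, static to 120 hpf. Otic vesicle malformation recorded as binary endpoint; gain-of-signal fitted vs DMSO.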

[6] = Tanguay_ZF_120hpf_PE_legacy: (Legacy) Oregon State University Tanguay Lab 120 Hour Post-fertilization zebrafish Assay for Pericardial Edema (AID 2283640);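 as to AC50: potency for increased incidence of pericardial edema versus DMSO baseline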
Procedure, shortened: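 Read-out is the presence or absence of pericardial edema at 120 hpf under brightfield, with gain of signal fitted against DMSO controls. Larvae (5D wild-type) were statically exposed at 28C with 0.64% final DMSO.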

[7] = Tanguay_ZF_120hpf_SOMI_legacy: (Legacy) Oregon State University Tanguay Lab 120 Hour Post-fertilization zebrafish Assay for Somite Malformation (AID 2283647)
Procedure, shortened: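 5D WT zebrafish; chorion removed 4 hpf; 1 embryo/well from 6 hpf; static exposure to 120 hpf, 28C, 0.64% DMSO final. Endpoint: somite malformation, binary, brightfield. Mortality excluded.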

[8] = Tanguay_ZF_120hpf_PFIN_legacy: (Legacy) Oregon State University Tanguay Lab 120 Hour Post-fertilization zebrafish Assay for Pectoral Fin Malformation (AID 2283648);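 also: each larva judged yes or no for fin defect by brightfield with dead larvae skipped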
Procedure, shortened: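 5D WT zebrafish; pronase dechorionation 4 hpf; 1 embryo/well at 6 hpf; static exposure to 120 hpf, 28C, sealed, foil-covered; final DMSO 0.64% v/v; 5 uM trimethyltin chloride positive control; fin defect scored yes/no.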

[9] = Tanguay_ZF_120hpf_CFIN_legacy: (Legacy) Oregon State University Tanguay Lab 120 Hour Post-fertilization zebrafish Assay for Caudal Fin Malformation (AID 2283649)
Procedure, shortened: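 Embryos were collected from Tropical 5D wild-type adults and dechorionated at 4 hpf. At 6 hpf each was exposed, one per well, at 0.64% DMSO and 28C. At 120 hpf fin morphology was scored; dead embryos were excluded.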

[10] = Tanguay_ZF_120hpf_MORT_legacy: (Legacy) Oregon State University Tanguay Lab 120 Hour Post-fertilization zebrafish Assay for Mortality (AID 2283633)
Procedure, shortened: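 Mortality endpoint from a multiplexed whole-embryo zebrafish screen. Dechorionated wild-type embryos received compound at 6 hpf and remained under static exposure at 28C until 120 hpf, with death noted as a present/absent call.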

[11] = target: Cellular tumor antigen p53 (Homo sapiens) (UniProt P04637); assay: TOX21_p53_BLA_p2_ratio: Tox21 HCT-116 p53 Agonism Beta-lactamase Assay, Ratio, Phase 2 (AID 2283592)
Procedure, shortened: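 An inducible beta-lactamase reporter in HCT116 cells signals p53 pathway activation. After 16 h chemical exposure at 37C, cells load CCF4-AM substrate for 2 h at room temperature; activity is the cleaved/uncleaved emission ratio relative to DMSO.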

[12] = TOX21_p53_BLA_p3_viability: Viability Assessment in the Tox21 HCT-116 p53 Agonism Beta-lactamase Assay, Phase 3 (AID 2283593);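 also: cells exposed to compound for 16 h before reading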
Procedure, shortened: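 Cellular ATP was quantified by CellTiter-Glo luminescence, read after 30 min at room temperature. Beforehand, HCT116 cells (4000/well) received compound 5 h post-seeding, 217-fold diluted from DMSO, then incubated 16 h at 37C.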

[13] = TOX21_p53_BLA_p4_viability: Viability Assessment in the Tox21 HCT-116 p53 Agonism Beta-lactamase Assay, Phase 4 (AID 2283597);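 also: hits lower the luminescence signal meaning cytotoxicity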
Procedure, shortened: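 Compound exposure of HCT116 cells lasts 16 h at 37C, 5% CO2, with DMSO stocks diluted 217-fold. Cellular ATP is then quantified by CellTiter-Glo luminescence after 30 min at room temperature.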

[14] = target: Cellular tumor antigen p53 (Homo sapiens) (UniProt P04637); assay: TOX21_p53_BLA_p5_ratio: Tox21 HCT-116 p53 Agonism Beta-lactamase Assay, Ratio, Phase 5 (AID 2283599)
Procedure, shortened: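 Beta-lactamase reporter ratio (blue 460 nm over green 530 nm, 405 nm excitation) after 2 h CCF4-AM loading, in HCT-116 cells exposed 16 h at 37 C to compounds pinned at 217-fold dilution. Increases relative to DMSO baseline scored.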

[15] = TOX21_p53_BLA_p5_viability: Viability Assessment in the Tox21 HCT-116 p53 Agonism Beta-lactamase Assay, Phase 5 (AID 2283600)
Procedure, shortened: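 Counter-readout for cytotoxicity: ATP-dependent luminescence from CellTiter-Glo, read in the beta-lactamase wells after 30 min at RT, following a 16 h compound exposure at 37C.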

[16] = Tanguay_ZF_120hpf_YSE_legacy: (Legacy) Oregon State University Tanguay Lab 120 Hour Post-fertilization zebrafish Assay for Yolk Sac Edema (AID 2283634);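 as to AC50: actives raise the incidence of yolk sac edema above the DMSO baseline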
Procedure, shortened: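 Readout: presence or absence of yolk sac edema at 120 hpf, fitted upward against DMSO controls. Exposure ran statically from 6 hpf in dechorionated embryos kept at 28C.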

[17] = Tanguay_ZF_120hpf_BRAI_legacy: (Legacy) Oregon State University Tanguay Lab 120 Hour Post-fertilization zebrafish Assay for Brain Malformation (AID 2283641)
Procedure, shortened: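 Brain malformation in Tropical 5D zebrafish was recorded as a binary endpoint after static compound exposure from early development to 120 hpf at 28C. Activity was analysed against DMSO as negative control.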

[18] = target: Cellular tumor antigen p53 (Homo sapiens) (UniProt P04637); assay: TOX21_p53_BLA_p4_ratio: Tox21 HCT-116 p53 Agonism Beta-lactamase Assay, Ratio, Phase 4 (AID 2283601)
Procedure, shortened: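 Signal is the blue/green (460nm/530nm) ratio of cleaved versus uncleaved CCF4-AM substrate, read after 2 h substrate loading. Cells were HCT116 carrying the p53-responsive beta-lactamase reporter, dosed 16 h at 37C, 5% CO2; CellTiter-Glo measured in parallel.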

[19] = target: Cellular tumor antigen p53 (Homo sapiens) (UniProt P04637); assay: TOX21_p53_BLA_p3_ratio: Tox21 HCT-116 p53 Agonism Beta-lactamase Assay, Ratio, Phase 3 (AID 2283596)
Procedure, shortened: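 HCT116 p53-bla cells (4000/well) given compound in DMSO (217-fold dilution) after 5 h, incubated 16 h at 37C. CCF4-AM substrate 2 h at room temperature; 460/530 nm emission ratio, gain fitted against DMSO.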

[20] = TOX21_p53_BLA_p2_viability: Viability Assessment in the Tox21 HCT-116 p53 Agonism Beta-lactamase Assay, Phase 2 (AID 2283591);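 also: actives lower the ATP signal meaning cytotoxicity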
Procedure, shortened: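 Cytotoxicity readout: CellTiter-Glo ATP luminescence, 30 min at room temperature, after the beta-lactamase read. Cells were HCT116 exposed 16 h at 37C to compounds pin-transferred at 217-fold dilution from DMSO stocks.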

Measured: AC50

Chain of Cellular tumor antigen p53 (Homo sapiens) (P04637 whole entry, looked up): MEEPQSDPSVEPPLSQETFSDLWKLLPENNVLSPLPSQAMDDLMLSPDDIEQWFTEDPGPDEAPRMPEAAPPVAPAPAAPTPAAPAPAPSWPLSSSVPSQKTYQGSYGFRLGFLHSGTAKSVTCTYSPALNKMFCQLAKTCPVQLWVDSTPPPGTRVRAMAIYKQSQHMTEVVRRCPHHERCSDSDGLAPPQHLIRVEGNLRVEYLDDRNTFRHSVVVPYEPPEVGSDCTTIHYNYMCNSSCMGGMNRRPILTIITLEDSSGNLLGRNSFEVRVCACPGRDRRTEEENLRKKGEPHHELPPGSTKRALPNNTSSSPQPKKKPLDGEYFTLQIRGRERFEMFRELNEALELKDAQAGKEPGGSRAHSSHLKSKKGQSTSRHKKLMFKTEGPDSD

CCCSP(=O)(OCC)SCCC
inactive: [1] | [2] | [3] | [4] | [5] | [6] | [7] | [8] | [9]

O=C(O)c1cc(Oc2ccc(C(F)(F)F)cc2Cl)ccc1[N+](=O)[O-]
inactive: [10] | [1] | [2] | [3] | [4] | [5] | [6] | [8] | [9]

CCOP(=O)(SC(C)CC)N1CCSC1=O (centres undefined)
inactive: [10] | [1] | [2] | [3] | [4] | [5] | [6] | [8] | [9]

CCCCN(CC)c1c([N+](=O)[O-])cc(C(F)(F)F)cc1[N+](=O)[O-]
not listed: [7] | [18] | [19] | [20]
inactive: all other assays above

CC(C)[C@H](C(=O)O[C@H](C#N)c1cccc(Oc2ccccc2)c1)c1ccc(Cl)cc1
active: [1] 1.96 µM | [2] 2.82 µM | [3] 2.25 µM | [4] 5.13 µM | [6] 5.21 µM | [7] 1.15 µM | [8] 1.17 µM
not listed: [16] | [17] | [19] | [20]
inactive: all other assays above

CSc1nnc(C(C)(C)C)c(=O)n1N
not listed: [17] | [20]
inactive: all other assays above

CCOP(=S)(Oc1cnc(C(C)(C)C)nc1)OC(C)C (centres undefined)
not listed: [9] | [12] | [14] | [16] | [17] | [19] | [20]
inactive: all other assays above

COP(=O)(OC)SCn1c(=O)oc2cc(Cl)cnc21
active: [19] 49.1 µM | [14] 73.7 µM | [16] 44 µM | [2] 15.3 µM | [3] 47.5 µM | [4] 15.9 µM | [6] 11.2 µM
not listed: [12] | [17] | [20]
inactive: all other assays above

CC(C1CC1)C(O)(Cn1cncn1)c1ccc(Cl)cc1 (centres undefined)
active: [1] 24.8 µM | [2] 9.92 µM | [3] 9.24 µM | [4] 24.7 µM | [6] 15.1 µM | [17] 22.6 µM | [8] 25.9 µM
inactive: [20] | [12] | [13] | [15] | [18] | [10] | [9]

CNc1cnn(-c2cccc(C(F)(F)F)c2)c(=O)c1Cl
not listed: [5] | [13] | [15] | [16] | [17] | [18] | [19] | [20]
inactive: all other assays above

CCc1cnc(C2=NC(C)(C(C)C)C(=O)N2)c(C(=O)O)c1 (centres undefined)
not listed: [11] | [12] | [13] | [14] | [15] | [18] | [19] | [20]
inactive: all other assays above

CC(COc1ccc(Oc2ccccc2)cc1)Oc1ccccn1 (centres undefined)
not listed: [2] | [12] | [15] | [16] | [17] | [19]
inactive: all other assays above

Nc1c(Cl)cc([N+](=O)[O-])cc1Cl
inactive: [7]
active: [16] 33 µM | [1] 40.4 µM | [2] 9.62 µM | [3] 31.1 µM | [4] 31.4 µM | [5] 36.4 µM | [6] 43.1 µM | [17] 46.3 µM | [8] 42.1 µM | [9] 39.1 µM

CCCOc1nn(C(=O)NS(=O)(=O)c2ccccc2C(=O)OC)c(=O)n1C
inactive: [14] | [18] | [10] | [2] | [3] | [4] | [5] | [6] | [9]

CC1=NNC(=O)N(/N=C/c2cccnc2)C1
not listed: [12] | [14] | [19] | [20]
inactive: all other assays above

COP(=O)(OC)OC(Br)C(Cl)(Cl)Br (centres undefined)
inactive: [10] | [1] | [2] | [3] | [4] | [5] | [6] | [7] | [8]

CCNc1nc(Cl)nc(NC(C)(C)C#N)n1
inactive: [20] | [12] | [13] | [14] | [18] | [10] | [2] | [3] | [6] | [8] | [9]

Cc1nn(-c2cc(NS(C)(=O)=O)c(Cl)cc2Cl)c(=O)n1C(F)F
not listed: [9] | [12] | [14] | [17] | [19] | [20]
inactive: all other assays above
